Assay [1] in a line: small molecules captured by biotinylated probe aFSTL3 – biochemical, small-molecule microarray, fluorescence 635/667, stem cell growth factor project, primary screen (AID 1064).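 Also: measures binding of the biotinylated anti-FSTL3 antibody to printed compounds.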 The note with it: higher = more signal.
A short description of assay [2]: binders from COS7 lysate, DM2A8 probe, primary screen, torsin A project, cell lysate, small-molecule microarray, fluorescence 635/667 (AID 1065). Conditions: higher = more signal, COS7 lysate expressing mutant human TOR1A.
The nature of assay [3]: small molecules captured by biotinylated probe aFGF2 – biochemical, small-molecule microarray, fluorescence 635/667, stem cell growth factor project, primary screen (AID 1067).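 Also: measures binding of biotinylated aFGF2 protein to printed compounds on slides; z-score merges feature fluorescence and signal-to-noise across triplicate slides.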 The note with it: higher = more signal.
Assay [4] can be described thus: small molecules captured by biotinylated probe aFGF10 – biochemical, small-molecule microarray, fluorescence 635/667, stem cell growth factor project, primary screen (AID 1071).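 Also: score merges 667 nm spot intensity and signal to noise from triplicate slides.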 The note with it: higher = more signal.
Assay [5] addresses Neurogenic locus notch homolog protein 2 (Homo sapiens) (UniProt Q04721). The assay is described as follows: small molecules binding Notch2 protein – biochemical, small-molecule microarray, 635 nm fluorescence, stem cell growth factors, primary screen (AID 1073). Conditions: higher = more signal.
For assay [6], the target named is Pro-neuregulin-1, membrane-bound isoform (Homo sapiens) (UniProt Q02297). The assay is described as follows: small molecules binding neuregulin-1 protein – biochemical, small-molecule microarray, fluorescence 635/667, psychiatric disease protein project, primary screen (AID 1075).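 Also: score combines 667 nm spot fluorescence with signal to noise.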 Conditions: NRG1 binding, 635 nm fluorescence, higher = more signal.
For assay [7], the system named is Neuregulin-1 EGF-like domain. Nature of the assay: small molecules binding NRG1 EGF domain – biochemical, small-molecule microarray, 635 nm fluorescence, primary screen (AID 1081).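 Also: binding of the protein to compounds printed on small-molecule microarray slides.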 The note with it: higher = more signal.
A short description of assay [8]: FRG1 expression reporter modulators in myotubes – cell-based, C2C12 myotubes, firefly/Renilla luciferase, luminescence, FRG1 inhibition for FSHD, primary screen (AID 1084). Conditions: FRG1 promoter luciferase, higher = more signal, called active from +8 up or from −8 down.
The nature of assay [9]: small molecules captured by biotinylated probe aFST – biochemical, small-molecule microarray, fluorescence 635/667, stem cell growth factor project, primary screen (AID 1086).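 Also: score merges 667 nm fluorescence with signal-to-noise of each printed compound spot.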 Conditions: higher = more signal.
Assay [10] in a line: binders of probe aHhip on microarray, primary screen, stem cell growth factor project, biochemical, small-molecule microarray, fluorescence 635/667 (AID 1087).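 Also: score merges spot fluorescence at 667nm with spot signal to noise ratio.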 The note with it: higher = more signal.
Assay [11] has as its system PRMT1 (protein arginine N-methyltransferase 1). Nature of the assay: small molecules binding arginine methyltransferase PRMT1 – biochemical, small-molecule microarray, 635 nm fluorescence, primary screen (AID 1088).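 Also: binding of Prmt1 protein to compounds spotted on small-molecule microarray slides.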 Conditions: higher = more signal.
A short description of assay [12]: growth effects on S. cerevisiae YJM789 – YJM789 clinical isolate, OD600, 24 h, basal, primary screen (AID 1089).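 Also: growth of clinical yeast isolate S. cerevisiae YJM 789 seeded 1000 cells per well; test concentration not given here.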 Conditions: higher = more signal, called active from +8 up or from −8 down.
Assay [13] can be described thus: S. pombe growth modifiers, basal conditions – strain 972, OD600, 24 h, no modulator, primary screen (AID 1090).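 Also: basal condition with compound alone and no growth modifier present; test concentration not given here.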 Conditions: S. pombe 972 growth, higher = more signal, called active from +8 up or from −8 down.
A short description of assay [14]: budding yeast growth modifiers under rapamycin – strain BY4716, OD600, 96 h, primary screen (AID 1091). Also: test concentration not given here. The note with it: S. cerevisiae BY4716 + rapamycin, higher = more signal, called active from +8 up or from −8 down.
In assay [15] the target is Torsin-1A-interacting protein 2 (Homo sapiens) (UniProt Q8NFQ8). The assay is described as follows: small molecules binding lysate-expressed LULL1 – cell lysate, human LULL1 lysate, 635/667 nm fluorescence, primary screen (AID 1092).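 Also: probe is lysate of COS7 cells overexpressing human LULL1; score merges per-feature 667 nm fluorescence with signal-to-noise.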 Conditions: small-molecule microarray, hLULL1 lysate binding, 635 nm fluorescence; higher = more signal.
Assay [16] in a line: optical density change of DRC41 E. coli – strain DRC41, OD650, 24 h, E. coli filamentation project, primary screen (AID 1093).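 Also: MC1000 strain lacking acrAB efflux and sulA so SOS filamentation is blocked; test concentration not given here.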 Conditions: E. coli DRC41 growth, higher = more signal, called active from +8 up or from −8 down.
Assay [17] is described as follows: probe aLefty2 binding to arrayed compounds – biochemical, biotinylated probe, 635/667 nm fluorescence, primary screen (AID 1094).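 Also: score merges spot fluorescence near 667 nm with spot signal-to-noise ratio.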 The note with it: small-molecule microarray, higher = more signal.
Assay [18] concerns Noggin (protein binding on small-molecule microarray). The assay is described as follows: small molecules binding Noggin protein – biochemical, 635/667 nm fluorescence, primary screen (AID 1095).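 Also: score merges 667 nm feature fluorescence with signal to noise over triplicate slides.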 Conditions: 635 nm fluorescence, higher = more signal.
The target in assay [19] is Neurogenic locus notch homolog protein 3 (Homo sapiens) (UniProt Q9UM47). Nature of the assay: small molecules binding NOTCH3 protein – biochemical, 635/667 nm fluorescence, primary screen (AID 1096). Conditions: small-molecule microarray, 635 nm fluorescence, higher = more signal.
Neurogenic locus notch homolog protein 3 (Homo sapiens), sequence (Q9UM47 whole entry, looked up): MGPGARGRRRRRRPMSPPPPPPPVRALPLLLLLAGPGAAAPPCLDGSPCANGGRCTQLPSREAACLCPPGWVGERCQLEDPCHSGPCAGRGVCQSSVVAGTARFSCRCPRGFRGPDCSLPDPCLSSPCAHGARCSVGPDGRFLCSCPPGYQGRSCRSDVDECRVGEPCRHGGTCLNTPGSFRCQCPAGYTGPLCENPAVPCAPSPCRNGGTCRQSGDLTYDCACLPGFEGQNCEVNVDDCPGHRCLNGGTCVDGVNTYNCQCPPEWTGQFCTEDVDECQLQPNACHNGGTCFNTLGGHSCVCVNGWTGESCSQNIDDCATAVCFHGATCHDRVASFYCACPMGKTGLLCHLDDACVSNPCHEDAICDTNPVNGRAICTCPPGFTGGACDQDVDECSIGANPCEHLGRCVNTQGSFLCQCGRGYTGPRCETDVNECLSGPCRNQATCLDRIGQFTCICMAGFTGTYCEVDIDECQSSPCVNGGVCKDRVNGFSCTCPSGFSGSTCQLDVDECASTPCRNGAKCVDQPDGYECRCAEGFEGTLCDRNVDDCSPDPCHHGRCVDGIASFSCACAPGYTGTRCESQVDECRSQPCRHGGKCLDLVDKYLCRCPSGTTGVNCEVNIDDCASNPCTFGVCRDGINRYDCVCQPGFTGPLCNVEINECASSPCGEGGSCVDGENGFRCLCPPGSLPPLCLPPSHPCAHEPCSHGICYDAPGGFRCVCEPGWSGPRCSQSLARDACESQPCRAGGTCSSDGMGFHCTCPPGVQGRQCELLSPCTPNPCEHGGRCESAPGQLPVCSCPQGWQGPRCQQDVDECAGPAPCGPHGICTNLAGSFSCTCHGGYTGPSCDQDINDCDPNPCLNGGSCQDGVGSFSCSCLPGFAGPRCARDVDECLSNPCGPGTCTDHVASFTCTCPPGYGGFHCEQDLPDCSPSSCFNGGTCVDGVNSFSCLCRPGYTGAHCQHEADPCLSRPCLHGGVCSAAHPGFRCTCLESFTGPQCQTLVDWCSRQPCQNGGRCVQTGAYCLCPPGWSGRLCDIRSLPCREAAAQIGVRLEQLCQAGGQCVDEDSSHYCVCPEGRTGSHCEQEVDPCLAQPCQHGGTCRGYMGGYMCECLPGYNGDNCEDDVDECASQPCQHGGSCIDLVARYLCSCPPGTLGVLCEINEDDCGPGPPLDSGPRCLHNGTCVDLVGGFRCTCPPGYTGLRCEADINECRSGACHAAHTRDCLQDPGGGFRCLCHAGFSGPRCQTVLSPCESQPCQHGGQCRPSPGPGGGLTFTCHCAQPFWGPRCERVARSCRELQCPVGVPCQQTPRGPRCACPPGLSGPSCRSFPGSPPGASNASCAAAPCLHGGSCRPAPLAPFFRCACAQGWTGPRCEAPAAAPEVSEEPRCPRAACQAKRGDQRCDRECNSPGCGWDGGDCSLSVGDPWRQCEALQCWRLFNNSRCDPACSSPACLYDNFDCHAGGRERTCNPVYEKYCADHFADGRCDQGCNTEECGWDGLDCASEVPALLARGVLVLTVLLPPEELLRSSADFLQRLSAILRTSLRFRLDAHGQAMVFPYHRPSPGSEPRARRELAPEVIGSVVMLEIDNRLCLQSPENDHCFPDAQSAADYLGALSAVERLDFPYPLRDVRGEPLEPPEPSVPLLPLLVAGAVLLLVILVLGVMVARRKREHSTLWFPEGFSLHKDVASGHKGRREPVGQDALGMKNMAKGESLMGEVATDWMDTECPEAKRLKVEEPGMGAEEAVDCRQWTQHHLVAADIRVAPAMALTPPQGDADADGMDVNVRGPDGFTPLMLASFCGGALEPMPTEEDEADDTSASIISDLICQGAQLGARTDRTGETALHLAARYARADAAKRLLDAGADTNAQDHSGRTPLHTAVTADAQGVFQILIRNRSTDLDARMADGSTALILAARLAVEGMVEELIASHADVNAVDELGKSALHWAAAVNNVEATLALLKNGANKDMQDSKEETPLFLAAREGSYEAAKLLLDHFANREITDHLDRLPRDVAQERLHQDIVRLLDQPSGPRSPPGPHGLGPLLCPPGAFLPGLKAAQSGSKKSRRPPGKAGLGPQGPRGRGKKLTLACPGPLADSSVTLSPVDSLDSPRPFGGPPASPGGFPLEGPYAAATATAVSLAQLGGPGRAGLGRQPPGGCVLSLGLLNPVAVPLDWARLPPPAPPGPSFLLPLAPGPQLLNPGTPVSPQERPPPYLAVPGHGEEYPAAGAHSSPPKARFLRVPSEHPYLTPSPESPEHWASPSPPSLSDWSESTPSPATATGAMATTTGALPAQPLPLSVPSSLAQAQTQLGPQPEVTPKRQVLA
The nature of assay [20]: probe aEGFR binding to arrayed compounds – biochemical, biotinylated probe, 635/667 nm fluorescence, primary screen (AID 1097).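 Also: probe is a biotinylated anti-EGFR antibody binding compounds printed on slides; score combines fluorescence near 667 nm and signal to noise of each spot.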 Conditions: small-molecule microarray, higher = more signal.

The structures appear in SMILES notation. Calls of active or inactive are those of the source.

Neurogenic locus notch homolog protein 2 (Homo sapiens), sequence (Q04721 whole entry, looked up, canonical isoform): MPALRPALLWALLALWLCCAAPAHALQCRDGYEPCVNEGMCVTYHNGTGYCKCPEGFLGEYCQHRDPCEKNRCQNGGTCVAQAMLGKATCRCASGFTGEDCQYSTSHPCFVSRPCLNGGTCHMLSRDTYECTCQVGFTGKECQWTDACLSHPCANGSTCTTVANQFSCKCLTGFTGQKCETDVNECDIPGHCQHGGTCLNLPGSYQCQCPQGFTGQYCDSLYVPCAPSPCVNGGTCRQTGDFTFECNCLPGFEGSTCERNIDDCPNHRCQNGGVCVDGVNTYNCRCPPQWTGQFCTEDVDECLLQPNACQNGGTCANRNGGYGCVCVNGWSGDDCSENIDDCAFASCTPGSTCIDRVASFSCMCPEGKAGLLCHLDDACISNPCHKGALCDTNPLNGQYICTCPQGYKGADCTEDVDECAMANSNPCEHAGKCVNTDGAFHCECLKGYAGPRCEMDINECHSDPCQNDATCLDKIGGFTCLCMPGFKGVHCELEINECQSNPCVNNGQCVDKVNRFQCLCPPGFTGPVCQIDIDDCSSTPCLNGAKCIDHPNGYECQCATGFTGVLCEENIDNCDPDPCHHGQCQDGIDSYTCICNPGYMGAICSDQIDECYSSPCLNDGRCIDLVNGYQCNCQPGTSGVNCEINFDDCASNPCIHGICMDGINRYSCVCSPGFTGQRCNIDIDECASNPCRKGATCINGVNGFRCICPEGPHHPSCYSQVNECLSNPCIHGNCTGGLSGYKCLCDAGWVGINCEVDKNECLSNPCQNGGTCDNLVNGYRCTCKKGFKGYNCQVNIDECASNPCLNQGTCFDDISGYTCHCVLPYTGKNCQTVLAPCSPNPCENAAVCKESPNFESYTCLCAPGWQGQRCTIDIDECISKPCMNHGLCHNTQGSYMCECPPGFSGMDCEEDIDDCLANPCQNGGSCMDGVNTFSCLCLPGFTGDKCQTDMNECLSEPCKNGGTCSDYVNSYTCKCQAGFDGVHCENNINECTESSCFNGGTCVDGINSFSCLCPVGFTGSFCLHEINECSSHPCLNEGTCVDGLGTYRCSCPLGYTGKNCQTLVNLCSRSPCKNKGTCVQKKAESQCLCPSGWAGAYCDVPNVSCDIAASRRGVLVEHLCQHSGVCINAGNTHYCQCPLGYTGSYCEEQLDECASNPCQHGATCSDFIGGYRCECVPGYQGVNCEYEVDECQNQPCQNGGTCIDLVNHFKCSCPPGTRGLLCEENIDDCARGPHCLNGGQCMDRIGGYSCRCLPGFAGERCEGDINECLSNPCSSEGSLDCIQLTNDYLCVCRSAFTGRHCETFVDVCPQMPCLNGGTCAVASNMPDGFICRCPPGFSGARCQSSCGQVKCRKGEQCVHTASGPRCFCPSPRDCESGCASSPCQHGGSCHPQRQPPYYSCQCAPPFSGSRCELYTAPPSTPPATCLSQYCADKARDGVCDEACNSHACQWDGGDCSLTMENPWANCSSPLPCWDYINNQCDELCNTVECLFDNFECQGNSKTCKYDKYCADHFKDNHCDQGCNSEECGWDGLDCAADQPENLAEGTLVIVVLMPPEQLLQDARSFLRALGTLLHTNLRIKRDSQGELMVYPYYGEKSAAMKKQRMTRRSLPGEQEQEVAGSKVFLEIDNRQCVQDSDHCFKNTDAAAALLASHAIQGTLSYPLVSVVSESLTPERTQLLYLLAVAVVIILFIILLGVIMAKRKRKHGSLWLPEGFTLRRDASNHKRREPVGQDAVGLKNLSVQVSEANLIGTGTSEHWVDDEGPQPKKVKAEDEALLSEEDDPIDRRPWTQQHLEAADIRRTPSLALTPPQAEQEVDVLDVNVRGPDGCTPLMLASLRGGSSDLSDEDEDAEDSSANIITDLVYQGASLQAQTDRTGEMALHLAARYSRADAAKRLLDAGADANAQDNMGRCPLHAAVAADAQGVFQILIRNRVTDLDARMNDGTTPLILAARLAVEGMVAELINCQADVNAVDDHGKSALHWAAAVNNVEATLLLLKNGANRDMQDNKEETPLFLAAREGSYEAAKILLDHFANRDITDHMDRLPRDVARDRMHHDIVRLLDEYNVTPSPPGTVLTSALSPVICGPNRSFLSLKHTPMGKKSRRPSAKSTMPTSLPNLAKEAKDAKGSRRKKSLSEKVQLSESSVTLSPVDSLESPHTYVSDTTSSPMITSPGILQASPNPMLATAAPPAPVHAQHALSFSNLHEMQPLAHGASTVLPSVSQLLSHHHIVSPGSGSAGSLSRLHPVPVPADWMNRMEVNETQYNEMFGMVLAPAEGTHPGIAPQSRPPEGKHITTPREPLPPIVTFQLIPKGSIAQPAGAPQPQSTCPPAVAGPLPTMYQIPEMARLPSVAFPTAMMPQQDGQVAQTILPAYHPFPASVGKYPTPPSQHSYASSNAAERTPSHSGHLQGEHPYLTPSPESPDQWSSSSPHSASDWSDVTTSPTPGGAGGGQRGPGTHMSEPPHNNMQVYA

`CCCCCCc1nc(-c2cc(C)c(OC)c(C)c2)c(C)c2c1[Si](C(C)C)(C(C)C)OC2`: the composite z-score in [1] is -0.0656; in [2] it was 0.0489; in assay [3] it was -0.093; in assay [4], -0.0949; in assay [5], 0.0241; in assay [6] it was -0.391. Besides, the composite z-score is -0.453 in assay [7]; 0.021 in assay [9]; -0.116 in assay [10]; -0.92 in assay [11]; -0.407 in assay [15]; -0.0915 in assay [17]. Moreover, the values for the composite z-score in assay [18], in assay [19] and in [20] were 0.058, -0.127 and -0.171, respectively. For the same molecule, the z-score in assay [8] is 0.785 (inactive); in assay [12], 0.0333 (inactive); in assay [13], -0.922 (inactive); in assay [14], 0.276 (inactive); in assay [16], 0.352 (inactive).
Take `CCOC(=O)c1ccc(NC(=O)O[C@H]2[C@H](OC(=O)Nc3ccc4c(c3)OCO4)[C@H](OC(=O)Nc3ccc4c(c3)OCO4)[C@@H](OC)O[C@@H]2CO)cc1`: the composite z-score in assay [1] came to 0.237; in assay [2], 0.807; in [3], 0.129; in assay [4] it was 1.14; in assay [5] it was 1.59; in assay [6] it was 0.898. In addition, the composite z-score in assay [7] was found to be 1.3; in assay [9] it was 0.792; in assay [10] it was 0.28; in assay [11], 1.54; in assay [15], 3.1; in assay [17], 0.17. In addition, the composite z-score in assay [18] came to 1.34; in assay [19], 1.06; in assay [20], 0.251. For the same molecule, the z-score is 1.08 (inactive) in assay [8]; 1.21 (inactive) in assay [12]; 1.57 (inactive) in assay [13]; 6.12 (inactive) in [14]; 0.62 (inactive) in assay [16].
As to `O=C(CS)NCCCCCNC(=O)[C@@H]1C[C@@H]2C(=O)N3CCC[C@H]3C(=O)N2[C@@H]1c1cccc(OCCO)c1`, the composite z-score in assay [1] is 0.511; in assay [2], 1.59; in assay [3], -0.106; in [4], 0.051; in assay [5] it was -0.377; in [6], 1.19. Further, the composite z-score in assay [7] was 1.43; in assay [9] it was -0.599; in assay [10], -0.166; in assay [11] it was 1.07; in [15], 2.74; in assay [17] it was -0.0998. The composite z-score in assay [18] was 0.102; in assay [19], 0.0995; in assay [20], -0.0828. Also, the z-score was 0.174 (inactive) in assay [8]; 0.147 (inactive) in [12]; 0.793 (inactive) in [13]; -0.153 (inactive) in assay [14]; -1.01 (inactive) in assay [16].
Turning to `C=CCC(OC(C)=O)[C@@H]1[C@@H](N(Cc2ccc(-c3cccc(C(F)(F)F)c3)o2)C(=O)c2ccc(C)cc2)c2cc(OCCCO)ccc2N1C(=O)c1ccc2ccccc2c1` (stereo not given in full), the composite z-score in assay [1] is -0.302; in [2], 0.462; in [3], 0.0002; in [4], 0.298; in assay [5] it was -0.204; in [6] it was -0.0678. For the same molecule, the composite z-score in assay [7] is 0.273; in assay [9], 0.0494; in [10] it was 0.0749; in assay [11], 0.128; in assay [15], 0.407; in [17], -0.138. The composite z-score in assay [18] is 0.485; in [19], 0.313; in assay [20] it was -0.125. Moreover, the z-score in assay [8] was 0.0925 (inactive); in [12], 0.488 (inactive); in [13] it was 0.668 (inactive); in assay [14] it was 0.742 (inactive); in [16], 1.14 (inactive).
Take `COc1ccccc1CN1C(=O)c2ccccc2[C@@]2(Cc3ccccc3N(CC(F)(F)F)C2=O)[C@@H]1c1ccc(CO)cc1`: the composite z-score is -0.951 in assay [1]; 0.252 in [2]; -0.226 in [3]; -0.244 in assay [4]; 0.166 in [5]; -0.226 in assay [6]. The composite z-score in assay [7] was 0.778; in assay [9], -0.29; in [10], -0.403; in assay [11], 0.955; in assay [15] it was 0.104; in [17] it was -0.332. For the same molecule, the composite z-score in [18] was 1.18; in [19], 0.538; in assay [20], -0.322. Also, the z-score is -3.55 (inactive) in assay [8]; 0.17 (inactive) in [12]; 0.181 (inactive) in assay [13]; -1.7 (inactive) in assay [14]; 1.07 (inactive) in assay [16].

The values are drawn from PubChem BioAssay.
